The source of these data is PubChem BioAssay.

The source made the active and inactive calls.

Assay [1] can be described thus: A549 cell viability effects, profiling panel, calcein-AM fluorescence, 48 h, basal (AID 1162). Conditions: higher = more signal.
Assay [2] is described as follows: adipocyte viability effects, profiling panel, cell-based, 3T3-L1 adipocytes, calcein-AM fluorescence, 48 h, basal (AID 1163). Conditions: 3T3-L1 adipocytes viability, higher = more signal.
Assay [3] in a line: HepG2 cell viability effects, profiling panel, calcein-AM fluorescence, 48 h, basal (AID 1164). Conditions: higher = more signal.
Assay [4] is described as follows: MM1S cell viability effects, profiling panel, calcein-AM fluorescence, 48 h, basal (AID 1165).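 Note: viability of MM1S multiple myeloma cells under basal unstimulated conditions.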 Conditions: higher = more signal.
The nature of assay [5]: basal RPMI8226 viability, no added stimulus, profiling panel, cell-based, calcein-AM fluorescence, 48 h, PK04 Diversity Set (AID 1166).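 Note: cells grown under basal conditions without added stimulus.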 Conditions: RPMI8226 myeloma viability, higher = more signal.
Assay [6] in a line: basal HepG2 mitochondrial membrane potential changes, profiling panel, cell-based, JC-1 fluorescence, 24 h, 100 nL compound (AID 1167). Conditions: higher = more signal.
A short description of assay [7]: basal 3T3-L1 adipocyte mitochondrial potential changes, profiling panel, cell-based, JC-1 fluorescence, 3T3-L1 adipocytes, 24 h, 100 nL compound (AID 1168). The conditions noted are these: JC-1 mitochondrial fluorescence, higher = more signal, called active from +8 up or from −8 down.
A short description of assay [8]: basal RPMI8226 mitochondrial membrane potential changes, profiling panel, cell-based, JC-1 fluorescence, 24 h, 100 nL compound (AID 1169). The conditions noted are these: RPMI8226 myeloma, JC-1 mitochondrial potential fluorescence, higher = more signal.
Assay [9] is described as follows: basal MM1S mitochondrial membrane potential changes, profiling panel, cell-based, JC-1 fluorescence, 24 h, 100 nL compound (AID 1170). The conditions noted are these: higher = more signal.
Assay [10] in a line: A549 lung cancer cell viability effects, profiling panel, resazurin fluorescence, 24 h, PK04 Diversity Set (AID 1171). Conditions: higher = more signal, called active from +8 up or from −8 down. A general note: The colour change of resazurin is a common sign of viable cells or microbes.
Note: test concentration not given here.

`COCCCNC(=O)[C@@]1(Cc2ccccc2)N=C(c2ccc(OCCCO)cc2)O[C@H]1c1ccccc1CN=[N+]=[N-]`: the z-score was 0.925 in assay [1]; -0.703 in [2]; 0.941 in assay [3]; -0.0943 in [4]; -1.75 in assay [5]; 1.31 in [6]. Also, the z-score is 0.571 (inactive) in assay [7], -1.26 in [8], -0.918 in assay [9] and -0.484 (inactive) in assay [10].

On to `CO[C@H]1O[C@H](CO)[C@@H](OC(=O)Nc2cccc(F)c2)[C@H](OC(=O)Nc2ccccc2)[C@H]1OC(=O)Nc1ccccc1`, for which the z-score is -2.2 in assay [1]; 1.33 in assay [2]; -2.94 in [3]; -1.53 in assay [4]; -4.26 in assay [5]; -0.389 in assay [6]. In addition, the z-score is 0.518 (inactive) in assay [7], -1.33 in assay [8], -0.561 in assay [9] and -3.72 (inactive) in assay [10].

As to `COC(=O)c1c(CC[C@@H](CO)NC(=O)N[C@H](Cc2ccccc2)Cn2cc(-c3ccccn3)nn2)oc(C(C)=O)c1C(=O)OC`, the z-score was 0.372 in assay [1]; 0.337 in assay [2]; -0.362 in assay [3]; 0.258 in assay [4]; -0.406 in [5]; -0.607 in [6]. The z-score was -0.821 (inactive) in assay [7], -0.0316 in [8], -0.131 in [9] and -0.533 (inactive) in [10].

For the molecule `C=C(CCCC)/C(=C/C[C@H](OC(C)=O)c1ccc(OCCO)cc1)c1cnc2ccccc2c1`, the z-score is -0.138 in assay [1]; 0.0248 in [2]; -0.257 in [3]; -2.17 in [4]; -0.861 in assay [5]; 1.91 in assay [6]. Also, the z-score is -1.26 (inactive) in assay [7], -0.108 in [8], -0.552 in assay [9] and 1.24 (inactive) in assay [10].

Take `O=C1O[C@H](c2ccccc2)[C@H](c2ccccc2)N2[C@H]1[C@@H](C(=O)NC[C@H](O)c1ccccc1)[C@]1(C(=O)Nc3ccc(C#CC4=CCCCC4)cc31)[C@H]2c1ccccc1OCCO`: the z-score in assay [1] is -2.45; in assay [2], -0.406; in assay [3] it was -3.88; in [4] it was -3.28; in [5], -4.23; in [6], -2.22. Also, the z-score in assay [7] was 1.26 (inactive); in assay [8], -1.09; in assay [9] it was -1.79; in [10], -3.3 (inactive).

On to `CCOC(=O)C[C@H]1[C@H](OC(=O)c2ccc(C(=O)c3ccccc3)cc2)[C@@H](NC(=O)Cc2ccc(OC)cc2)c2cc(OCCCO)ccc2N1C(=O)c1ccc2ccccc2n1`, for which the z-score in assay [1] is 1.33; in assay [2], -0.121; in assay [3], 0.493; in assay [4], -0.854; in assay [5] it was -0.614; in assay [6], 0.658. For the same molecule, the z-score is 2.22 (inactive) in assay [7], -0.234 in [8], 0.567 in assay [9] and -0.383 (inactive) in [10].

Turning to `O=C1OCC=C[C@H]2OC34C=CCN(Cn5nnc6ccccc65)C(=O)[C@H]3N(CCCCCO)C(=O)[C@@H]4[C@@H]12` (stereo not given in full), the z-score in [1] is -0.382; in [2], 0.188; in assay [3], -0.609; in assay [4], 0.823; in [5], 0.903; in assay [6], -0.0737. In addition, the z-score in assay [7] was -0.135 (inactive); in assay [8], 0.205; in assay [9] it was 0.183; in [10], -0.301 (inactive).

On to `COCCOC(=O)N1C(=O)[C@@]2(c3cc(C#CC4(O)CCCCCC4)ccc31)[C@H](C(=O)Nc1nc3ccccc3s1)[C@H]1C(=O)O[C@H](c3ccccc3)[C@H](c3ccccc3)N1[C@@H]2c1ccccc1OCCO`, for which the z-score in assay [1] was 1.29; in assay [2], 1.14; in assay [3], -0.333; in assay [4] it was -2.18; in [5] it was -3.42; in [6], -3.05. The z-score in assay [7] is 1.47 (inactive); in assay [8] it was -0.866; in assay [9] it was -0.876; in assay [10], -0.511 (inactive).

On to `CCOC(=O)C[C@H]1[C@H](OC(=O)c2cc3ccccc3oc2=O)[C@@H](NC(=O)CC(C)C)c2cc(OCCCO)ccc2N1C(=O)c1ccccc1`, for which the z-score in assay [1] was -0.276; in [2] it was 1.52; in assay [3], 0.314; in [4] it was 0.117; in [5] it was -0.0793; in assay [6], 1.14. The z-score in assay [7] is 0.9 (inactive); in assay [8], -0.882; in assay [9], 0.915; in [10] it was -1.33 (inactive).

Take `O=C(O)C1N=C(c2ccc(OCCCO)cc2)N(c2ccccc2)O1` (stereo not given): the z-score in assay [1] was -0.906; in assay [2], 0.135; in [3] it was -0.0572; in [4], 0.569; in [5], -0.547; in [6], -0.142. Also, the z-score was 0.663 (inactive) in assay [7], -1.22 in [8], -0.228 in [9] and 0.417 (inactive) in assay [10].

`CN1C(=O)C2C=CC(C(O)c3ccccc3)N(N3CCCCC3)C2C1=O` (stereo not given): the z-score was -1.15 in assay [1]; -0.898 in [2]; -0.0624 in assay [3]; -0.4 in assay [4]; 0.539 in assay [5]; -0.699 in assay [6]. Besides, the z-score in [7] is 0.651 (inactive); in assay [8], 0.0583; in assay [9] it was 0.581; in [10] it was -0.789 (inactive).

Regarding `C=CC[C@]1(C(N)=O)N=C(c2ccc(OCCCO)cc2)O[C@H]1c1ccccc1`, the z-score in assay [1] is 0.354; in [2], 0.464; in [3], -0.717; in assay [4], -0.519; in assay [5], -0.111; in assay [6], -0.579. In addition, the z-score in [7] is -1.09 (inactive); in assay [8], -0.414; in assay [9], 0.13; in assay [10], -0.0187 (inactive).

As for `COC(=O)[C@@]1(Cc2ccc(OC)cc2)[C@H]2c3cc(C(=O)N4CCCC4)n(CCCNc4ncc(C(F)(F)F)cc4Cl)c3C[C@H]2CN1C(=O)c1ccccc1`, the z-score in assay [1] is -1.54; in assay [2], -1.03; in assay [3] it was -0.841; in [4], -1.9; in [5] it was -4.57; in assay [6] it was 0.261. The z-score in assay [7] was -1.31 (inactive); in [8] it was -0.873; in [9], -1.28; in assay [10] it was -0.577 (inactive).
